Laboratory results: PubChem BioAssay (EPA / NIEHS)
Calls of active or inactive are those of the source. Rule for the calls: active = hit-call score of the fitted dose curve at least 0.9, where 1 is the maximum; inactive = score below 0.9.

The molecules below were run on Cytochrome P450 3A7 (Homo sapiens) (UniProt P24462) (assay: LTEA_HepaRG_CYP3A7: Life Technologies and Expression Analysis (LTEA) Assay for CYP3A7 using HepaRG (AID 2283492)). Conditions: mRNA level, 48 h; actives raise or lower the signal.
Sequence of Cytochrome P450 3A7 (Homo sapiens) (P24462 whole entry, looked up): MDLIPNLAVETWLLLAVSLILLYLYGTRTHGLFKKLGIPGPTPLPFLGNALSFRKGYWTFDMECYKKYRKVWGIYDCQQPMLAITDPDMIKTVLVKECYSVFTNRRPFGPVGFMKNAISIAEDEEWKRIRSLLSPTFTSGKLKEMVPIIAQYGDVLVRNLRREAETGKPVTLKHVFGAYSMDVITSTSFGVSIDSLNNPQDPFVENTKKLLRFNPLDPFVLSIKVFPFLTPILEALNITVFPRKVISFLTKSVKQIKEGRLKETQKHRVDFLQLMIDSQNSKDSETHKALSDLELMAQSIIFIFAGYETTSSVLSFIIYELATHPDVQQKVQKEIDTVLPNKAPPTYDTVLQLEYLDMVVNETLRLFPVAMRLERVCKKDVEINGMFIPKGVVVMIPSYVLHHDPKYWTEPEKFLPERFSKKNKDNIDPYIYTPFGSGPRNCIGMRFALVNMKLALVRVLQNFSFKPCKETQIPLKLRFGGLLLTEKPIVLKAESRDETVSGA
Description: LTEA_HepaRG is a cell based, multiplexed-readout assay that uses HepaRG, a human liver cell line, with measurements taken at 48 hours after chemical dosing on a 96-well plate.LTEA_HepaRG_CYP3A7 is one of 102 assay component(s) measured in the LTEA HepaRG cell culture assay. It is a marker of NR mediated metabolism/Undifferentiated hepatocyte.Data from the assay component LTEA_HepaRG_CYP3A7 was analyzed into 1 endpoint. This assay endpoint, LTEA_HepaRG_CYP3A7, was analyzed with bidirectional fitting relative to DMSO as the negative control and baseline of activity. Using a type of inducible reporter, measures of mRNA induction for gain or loss-of-signal activity can be used to understand regulation of transcription factor activity. To generalize the intended target to other relatable targets, this assay endpoint is annotated to the cyp intended target family, where the subfamily is xenobiotic metabolism.
A total of 1060 chemcials from the ToxCast library were tested in eight-point concentration-response experiments. Cell culture and cytotoxicity assays were conducted at Thermo Fisher Scientific's Custom Services facility (Madison, WI). A single lot of human HepaRG cells (Thermo Fisher Scientific, Frederick, MD) was used for the cell culture experiments. 96-well format collagen type I coated plates of human HepaRG cells were prepared using established methods. Briefly, cryopreserved HepaRG cells were thawed, plated at a density of approximately 100,000 cells/well in HepaRG Thaw, Plate, and General Purpose media (HPRG770, Thermo Fisher Scientific), and incubated for 48 hours. 0.5% DMSO was selected as vehicle control to balance the requisite need of DMSO in HepaRG cultures to maintain differentiation (for example, baseline metabolism, proportions of hepatocytes vs. cholangiocytes), while enabling further hepatic receptor pathway activation (for example, PXR and CAR) in response to chemical exposure. 48 hours after plating, the culture medium was replaced with HepaRG Serum-Free Incudtion Media. Cells were exposed to each test chemical in duplicate and maintained in CO2 incubators for another 48 hours. Chemical plates were thawed to room temperature and 200x concentrations of treatment groups were prepared. 8-point conentration-reponse curves were made with the highest exposure at 100 uM, followed by half-log dilutions, all in 0.5% DMSO. Each test plate contained variouse controls, induction positive controls (1mM phenobarbital), cytotoxicity positive controls ([…] aflatoxin B1), vehicle controls (0.5% DMSO), and total lysis controls (0.5% DMSO). Cell morphology images were taken using an Essen IncuCyte FLR automated microscope, with six 96-well plates imaged in about 24 minutes. Images were captured and exported and JPEG files. Spent culture media was transfered to black-well plates for the LDH assay, and remaining media was sorted at -80 C for later use. Cells were treated with RLT buffer and frozen until shipped for gene expression analysis. Total RNA was isolated from the cell suspension in 75 uL of Buffer RLT (Qiagen, Germantown, MD 20874) by Quintiles/Expression Analysis (Durham, NC) using a custom isolation procedure. Total RNA from each plate well was transferred to a preamplification plate. Fluidigm's 96.96 Dynamic ArrayTM (Fluidigm, Amsterdam, the Netherlands) technology was used for gene expression analyses by quantitative reverse transcription polymerase chain reaction (qRT-PCR, performed by Quintiles/Expression Analysis, Durham, NC)89. Standard TaqManTM Assays (Applied Biosystems/ThermoFisher Scientific, Foster City, CA) were used to assess the expression of 93 genes selected based on their selectivity and sensitivity to important hepatic receptors known to be modulated by environmental chemicals; importance in human hepatocyte functionality; and hepatotoxicity. […]
For O=C(O)C1C(C(=O)O)C2(Cl)C(Cl)=C(Cl)C1(Cl)C2(Cl)Cl (stereo not given), the outcome was “inactive”. CCNc1nc(Cl)nc(NC(C)(C)C)n1 was tested, and the outcome was “inactive”. For CCCCN(CCCC)SN(C)C(=O)Oc1cccc2c1OC(C)(C)C2, the AC50 was 4.49 µM (active). For CCCN(CCC)c1c([N+](=O)[O-])cc(C(C)C)cc1[N+](=O)[O-], the outcome was “inactive”. With CCOc1ccc(C(C)(C)COCc2cccc(Oc3ccccc3)c2)cc1 the AC50 was 1.64 µM (active). In the case of CCOS(=O)(=O)OCC, the outcome is reported as “inactive”. In the case of c1cc2c3c(cccc3c1)CC2, the outcome is reported as “inactive”. For c1nc[nH]n1, the outcome was “inactive”. With O=[N+]([O-])c1ccccc1 the outcome was “inactive”. For CC(C)(C)OOC(C)(C)C, the outcome was “inactive”. CCOC(=O)c1ccccc1C(=O)OCC was tested, and the outcome was “inactive”. With CCCCN(CCCC)N=O the outcome was “inactive”. In the case of Nc1ccc(Cl)cc1, the outcome is reported as “inactive”. ClC(Cl)(Cl)c1ccccc1 was tested, and the outcome was “inactive”. With Nc1ccc2ccccc2c1 the outcome was “inactive”. For CCOP(=S)(OCC)SCSCC, the outcome was “inactive”. O=[N+]([O-])c1ccc(Cl)c(Cl)c1 was tested, and the outcome was “inactive”. For Cc1cccc(N)c1, the outcome was “inactive”. In the case of ClC1=C(Cl)C2(Cl)C3C(Cl)C(Cl)CC3C1(Cl)C2(Cl)Cl (stereo not given), the outcome is reported as “inactive”. For c1ccc(OP(Oc2ccccc2)Oc2ccccc2)cc1, the outcome was “inactive”. With Cc1ccc([N+](=O)[O-])cc1C the outcome was “inactive”. With O=C(O)C(Cl)Cl the outcome was “inactive”. For O=P1(N(CCCl)CCCl)NCCCO1 (stereo not given), the outcome was “inactive”. For OCC1CO1 (stereo not given), the outcome was “inactive”. In the case of CCCCCCCc1ccc(O)cc1, the outcome is reported as “inactive”. CC(Cc1ccc(OCC(=O)O)cc1)NCC(O)c1csc(C(F)(F)F)n1 (stereo not given) was tested, and the outcome was “inactive”. CCOP(=S)(Oc1ccc([N+](=O)[O-])cc1)c1ccccc1 (stereo not given) was tested, and the AC50 was 2.87 µM (active). With CN(C)C(=O)Cl the outcome was “inactive”. For CC(Cl)(Cl)C(=O)O, the outcome was “inactive”. For O=P(Oc1ccccc1)(Oc1ccccc1)Oc1ccccc1, the AC50 was 12.6 µM (active). CCCCc1ccccc1 was tested, and the outcome was “inactive”. In the case of ClC(Cl)c1ccccc1, the outcome is reported as “inactive”. In the case of CCC1(c2ccccc2)C(=O)N=C(O)NC1=O (stereo not given), the AC50 is reported as 41.3 µM (active). c1ccc2c(c1)Nc1ccccc1S2 was tested, and the outcome was “inactive”. For Nc1cc2c3c(c1)C(c1ccccc1)=N[C@@H](NC(=O)c1cccnc1)C(=O)N3CC2, the AC50 was 5.11 µM (active). For CCN(CC)c1ccccc1, the outcome was “inactive”. CCC(C)(C)c1ccc(O)cc1 was tested, and the outcome was “inactive”. For CSC(C)(C)C=NO, the outcome was “inactive”. [N-]=[N+]=[N-] was tested, and the outcome was “inactive”. In the case of Cc1ccc(N)cc1N, the outcome is reported as “inactive”.
